In article PMC5540273 (PLoS ONE, 2017):

test system: p38-delta; conditions: concentration: 1 μM, replicates: in singlicate; n = 1
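Further: KINOMEscan kinase panel screen.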

Compound | %Inh
O=C(Nc1n[nH]c2cc(-c3ccccc3F)ccc12)C1CC1 [SB-733371] | 0%
C[C@@H]1CC[C@H](C(=O)NC2CCCCC2)CN1c1cc(-c2ccc3c(N)n[nH]c3c2)nc(N)n1 [GSK2291363] | 42%
COc1cc2ncn(-c3cc(OCCCc4ccccc4)c(C(N)=O)s3)c2cc1OC [GSK205189] | 6%
CCc1nc(-c2cccc(C)c2)c(-c2ccncc2)s1 | 0%
COc1ccc(Nc2nccc(N3CCC(NS(=O)(=O)c4ccc(NC(C)=O)cc4)C3)n2)cc1 (stereo not drawn) [GSK1379729] | 30%
COc1cc(Nc2nccc(N3CCC(NC(=O)C4COc5ccccc5O4)C3)n2)cc(OC)c1OC (stereo not drawn) [GSK1379761] | 34%
CC(C)(C)c1ccc(C(=O)Nc2cn3cc(-c4ccccc4)ccc3n2)cc1 | 34%
CCCNC(=O)Nc1ccc(Oc2ncnc3ccn(C)c23)cc1 | 4%
O=C(NCc1cccs1)c1cc(C(=O)c2c(Cl)cccc2Cl)c[nH]1 [GW823670] | 0%
Cl.NS(=O)(=O)c1cccc(Nc2cc(-c3ccc(F)cc3)n[nH]2)c1 [GW824645] | 0%
COC(=O)c1c(-c2ccccc2)c2cc(Br)ccc2c(=O)n1Cc1ccc(S(C)(=O)=O)cc1 | 38%
COc1cc2ncn(-c3cc(OCc4ccncc4)c(C(N)=O)s3)c2cc1OC [GSK336313] | 42%
Nc1nc(-c2ccccc2F)c(-c2ccnc3ccccc23)s1 [GW560459] | 36%
CN1C(=O)C(Nc2ccccc2)=C(c2ccccc2)C1=O [SB-300079] | 0%
O=c1cc(N2CCOCC2)nc2n(Cc3ccc(F)c(Cl)c3)ccn12 [GSK2297099] | 36%
O=C(NCCNc1ccnc(Nc2ccc(F)cc2)n1)Nc1ccc2c(c1)OCO2 [GSK1379882] | 37%
Nc1nc(N)c2nc(-c3ccccc3)[nH]c2n1 [SKF-12778] | 19%
COC(=O)c1c(-c2ccccc2)c2cc(C)ccc2c(=O)n1Cc1ccccc1 | 21%

Compound | %Inh
COc1cc2nccc(Nc3ccc(OCc4ccc(NC(C)=O)cc4)cc3)c2cc1OC.Cl [GW440135] | 24%
Cc1nn2c(=O)cc(N3CCOCC3)nc2n1Cc1cccc(Cl)c1Cl [GSK2342769] | 17%
O=C(Nc1n[nH]c2nc(-c3ccccc3)c(Br)cc12)C1CC1 [SB-708998] | 0%
COc1cc2ncn(-c3cc(OCc4ccc(S(C)(=O)=O)cc4)c(C(N)=O)s3)c2cc1OC [GW869979] | 0%
COc1cccc(C2=C(Nc3cccc(C(=O)O)c3)C(=O)NC2=O)c1 [SB-390770] | 34%
COc1cc(Nc2ccnc3ccc(C(F)(F)F)cc23)cc(OC)c1OC [GW577382] | 4%
CCC(=O)c1c(-c2ccccc2)c2cc(Cl)ccc2c(=O)n1Cc1ccc(C(=O)O)cc1 | 4%
COc1cccc(-n2cnc3c(N)ncnc32)c1 [SKF-97416] | 0%
Nc1nccc2scc(-c3ccc4c(c3)CCN4C(=O)Cc3ccccc3)c12 [GSK2576924] | 19%
Cc1cccc(-c2nc(Nc3ccc4c(cnn4C)c3)c3ccccc3n2)n1 [GW876731] | 0%
CCS(=O)(=O)c1ccc(OC)c(Nc2ncc(-c3ccc(F)cc3)o2)c1.Cl [GW591947] | 43%
CCn1c(-c2nonc2N)nc2ccccc21 [SB-693162/GW549034] | 0%
Nc1n[nH]c2ncc(-c3ccccc3)cc12 [SB-517081] | 24%
COc1cccc(C2=C(N(C)c3ccccc3)C(=O)NC2=O)c1 [SB-334865] | 42%
Cc1ccccc1COc1cc(-n2cnc3cc(Cl)ccc32)sc1C(N)=O [GW813349] | 0%
COc1ccc(-c2coc3ccc(-c4nnc(SCc5cccc(C#N)c5)o4)cc23)cc1 | 16%
CN(C)c1cc(-c2ccc3c(N)n[nH]c3c2)nc(N)n1 [GSK2219329] | 37%
COc1cc2nccc(Nc3cccc(Oc4ccccc4)c3)c2cc1OC.Cl [GW284543] | 22%
